Data taken from PubChem BioAssay (Tox21).
Where “and” joins values, the source holds several entries; their conditions need not be identical. Identical values can stand only once. Inconclusive results are not listed. Some compounds were tested as several samples or in several runs, with calls that do not always agree. Calls of active or inactive are those of the source. Calls follow the shape of the dose curve; as a rule, active = well fitted curve in the direction sought with a large enough effect in the repeat runs; inconclusive = weak or mixed curves; inactive = no such curve, though single readings can be large; an effect the other way counts as inactive or inconclusive.

How the values were obtained:
[1] = Human pregnane X receptor (PXR) small molecule agonists, qHTS cell viability counter screen (AID 1346977); also: nearly all actives have a fitted effect of over 50% in size; also: potency is read from the fitted curve at half-maximal effect
Procedure, shortened: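 Readout is CellTiter-Fluor fluorescence from PXR-Luc HepG2 cells. Plated cells rested 5hr, then were treated with compounds for 24hr at 37C and 5% CO2, with reagent present during the last hour.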

[2] = Caspase-3/7 induction in HepG2 cells by small molecules, qHTS assay (AID 1346978); also: nearly all actives have a fitted effect of over 15% in size
Procedure, shortened: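 Wild-type HepG2 cells, 2,000/well, settled 5 hr at 37 C and 5% CO2, then compound-treated for 17 hr; caspase-3/7 activity read by luminescent Caspase-Glo 3/7 after 30 min at room temperature.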

[3] = Caspase-3/7 induction in CHO-K1 cells by small molecules, qHTS cell viability counter screen (AID 1346979); also: nearly all actives have a fitted effect of over 35% in size; also: potency is read from the fitted curve at half-maximal effect
Procedure, shortened: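 To flag cytotoxic compounds, treated CHO-K1 wild-type cells were given CellTiter-Fluor at 16hr and read fluorescently after 1hr at 37C; the caspase-3/7 luminescence was measured in these same wells.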

[4] = Caspase-3/7 induction in HepG2 cells by small molecules, qHTS cell viability counter screen (AID 1346981); also: nearly all actives have a fitted effect of over 30% in size; also: potency is read from the fitted curve at half-maximal effect
Procedure, shortened: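 In this quantitative HTS counter screen, compounds delivered in DMSO were left on unmodified HepG2 cells for 16 hr at 37 C. Viability was then determined fluorometrically with CellTiter-Fluor, in parallel with caspase-3/7 induction in the same wells.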

[5] = target: Nuclear receptor subfamily 1 group I member 2 (Homo sapiens) (UniProt O75469); experiment: Human pregnane X receptor (PXR) small molecule agonists, qHTS assay (AID 1346982); also: nearly all actives have a fitted effect of over 35% in size; also: potency is read from the fitted curve at half-maximal effect
Nuclear receptor subfamily 1 group I member 2 (Homo sapiens), sequence (O75469 whole entry, looked up): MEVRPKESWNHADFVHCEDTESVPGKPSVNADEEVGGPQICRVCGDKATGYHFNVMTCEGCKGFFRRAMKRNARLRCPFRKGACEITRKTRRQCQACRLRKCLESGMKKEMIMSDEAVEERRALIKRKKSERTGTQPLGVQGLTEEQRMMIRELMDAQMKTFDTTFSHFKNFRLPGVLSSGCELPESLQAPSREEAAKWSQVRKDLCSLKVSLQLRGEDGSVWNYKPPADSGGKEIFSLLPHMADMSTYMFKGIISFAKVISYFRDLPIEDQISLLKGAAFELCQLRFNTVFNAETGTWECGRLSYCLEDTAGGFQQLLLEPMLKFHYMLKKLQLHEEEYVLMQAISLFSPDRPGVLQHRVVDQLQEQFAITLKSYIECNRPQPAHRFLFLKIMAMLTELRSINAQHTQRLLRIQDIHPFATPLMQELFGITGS
Procedure, shortened: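 Reporter HepG2 cells expressing PXR-Luc are cultured in charcoal-stripped FBS (5%), treated with compounds for 24 hr at 37 C, and assayed by ONE-Glo luminescence after 30 min at room temperature.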

[6] = target: Cytochrome P450 2D6 (Homo sapiens) (UniProt P10635); experiment: Cytochrome P450 Family 2 Subfamily D Member 6 (CYP2D6) small molecule antagonists: luciferase reporter qHTS assay (AID 1671196); also: nearly all actives have a fitted effect of over 50% in size; also: potency is read from the fitted curve at half-maximal effect
Cytochrome P450 2D6 (Homo sapiens), sequence (P10635 whole entry, looked up): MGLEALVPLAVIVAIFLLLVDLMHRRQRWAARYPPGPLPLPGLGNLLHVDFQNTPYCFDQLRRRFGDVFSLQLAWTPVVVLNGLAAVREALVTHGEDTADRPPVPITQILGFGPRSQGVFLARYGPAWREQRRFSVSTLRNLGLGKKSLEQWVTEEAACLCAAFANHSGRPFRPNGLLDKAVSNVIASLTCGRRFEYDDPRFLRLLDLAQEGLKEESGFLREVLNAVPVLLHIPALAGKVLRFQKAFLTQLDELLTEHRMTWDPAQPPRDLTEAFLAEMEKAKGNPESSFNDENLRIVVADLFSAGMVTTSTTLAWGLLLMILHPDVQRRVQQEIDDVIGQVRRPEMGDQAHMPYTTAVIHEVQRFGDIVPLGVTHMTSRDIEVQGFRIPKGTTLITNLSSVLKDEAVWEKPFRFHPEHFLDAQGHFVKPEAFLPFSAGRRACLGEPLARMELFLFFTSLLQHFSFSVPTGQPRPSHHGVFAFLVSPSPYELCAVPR
Procedure, shortened: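 Test chemicals meet CYP2D6 plus proluciferin substrate (10 min, RT); NADPH regenerating solution then drives turnover for 1 h. Detection reagent halts the reaction; luminescence measured after 20 min.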

[7] = target: Cytochrome P450 2C19 (Homo sapiens) (UniProt P33261); experiment: Cytochrome P450 Family 2 Subfamily C Member 19 (CYP2C19) small molecule antagonists: luciferase reporter qHTS assay (AID 1671197); also: nearly all actives have a fitted effect of over 65% in size; also: potency is read from the fitted curve at half-maximal effect
Cytochrome P450 2C19 (Homo sapiens), sequence (P33261 whole entry, looked up): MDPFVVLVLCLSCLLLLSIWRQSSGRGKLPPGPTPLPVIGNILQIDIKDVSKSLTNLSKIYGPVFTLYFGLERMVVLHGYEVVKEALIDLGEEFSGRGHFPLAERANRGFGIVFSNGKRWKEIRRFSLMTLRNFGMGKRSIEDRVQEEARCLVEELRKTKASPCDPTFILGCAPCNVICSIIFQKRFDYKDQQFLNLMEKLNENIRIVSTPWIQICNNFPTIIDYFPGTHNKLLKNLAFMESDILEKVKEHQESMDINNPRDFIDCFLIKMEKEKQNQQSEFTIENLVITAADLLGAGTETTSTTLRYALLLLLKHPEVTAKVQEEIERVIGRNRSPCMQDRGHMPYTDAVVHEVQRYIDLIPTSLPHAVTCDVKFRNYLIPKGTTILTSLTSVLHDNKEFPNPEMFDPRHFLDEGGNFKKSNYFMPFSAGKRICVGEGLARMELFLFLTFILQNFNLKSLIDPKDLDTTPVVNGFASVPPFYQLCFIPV
Procedure, shortened: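 P450-Glo CYP2C19 system: enzyme-substrate mix with compound 10 min at room temperature, then NADPH regeneration solution, 1 h at 37C. Proluciferin-to-luciferin conversion detected by luminescence after 20 min with detection reagent; ketoconazole as positive control.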

[8] = target: Cytochrome P450 1A2 (Homo sapiens) (UniProt P05177); experiment: Cytochrome P450 Family 1 Subfamily A Member 2 (CYP1A2) small molecule antagonists: luciferase reporter qHTS assay (AID 1671199); also: nearly all actives have a fitted effect of over 50% in size; also: potency is read from the fitted curve at half-maximal effect
Cytochrome P450 1A2 (Homo sapiens), sequence (P05177 whole entry, looked up): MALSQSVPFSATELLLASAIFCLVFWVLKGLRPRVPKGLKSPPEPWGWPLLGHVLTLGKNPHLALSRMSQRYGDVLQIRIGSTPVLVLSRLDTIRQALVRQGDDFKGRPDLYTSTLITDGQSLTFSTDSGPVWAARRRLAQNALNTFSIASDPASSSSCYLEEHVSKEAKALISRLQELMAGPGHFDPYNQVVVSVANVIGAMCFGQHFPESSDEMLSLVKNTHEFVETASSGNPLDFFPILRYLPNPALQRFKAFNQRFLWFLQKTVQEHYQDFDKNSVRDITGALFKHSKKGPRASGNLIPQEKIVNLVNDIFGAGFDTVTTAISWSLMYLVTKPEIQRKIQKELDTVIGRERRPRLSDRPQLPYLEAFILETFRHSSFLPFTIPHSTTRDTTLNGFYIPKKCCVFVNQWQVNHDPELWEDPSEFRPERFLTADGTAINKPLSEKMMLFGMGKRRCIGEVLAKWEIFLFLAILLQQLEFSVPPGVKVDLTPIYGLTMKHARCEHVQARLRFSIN
Procedure, shortened: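 Steps: enzyme-substrate mix dispensed; test compounds and furafylline control pinned in; 10 min room temperature; NADPH regeneration solution added, 1 h; reaction stopped with luciferin detection reagent; luminescence read after 20 min.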

[9] = target: Voltage-gated inwardly rectifying potassium channel KCNH2 (Homo sapiens) (UniProt Q12809); experiment: Human Ether-a-go-go-Related Gene (hERG) channel small molecule antagonists: fluorescence cell-based qHTS assay (AID 1671200); also: nearly all actives have a fitted effect of over 50% in size; also: potency is read from the fitted curve at half-maximal effect
Voltage-gated inwardly rectifying potassium channel KCNH2 (Homo sapiens), sequence (Q12809 whole entry, looked up): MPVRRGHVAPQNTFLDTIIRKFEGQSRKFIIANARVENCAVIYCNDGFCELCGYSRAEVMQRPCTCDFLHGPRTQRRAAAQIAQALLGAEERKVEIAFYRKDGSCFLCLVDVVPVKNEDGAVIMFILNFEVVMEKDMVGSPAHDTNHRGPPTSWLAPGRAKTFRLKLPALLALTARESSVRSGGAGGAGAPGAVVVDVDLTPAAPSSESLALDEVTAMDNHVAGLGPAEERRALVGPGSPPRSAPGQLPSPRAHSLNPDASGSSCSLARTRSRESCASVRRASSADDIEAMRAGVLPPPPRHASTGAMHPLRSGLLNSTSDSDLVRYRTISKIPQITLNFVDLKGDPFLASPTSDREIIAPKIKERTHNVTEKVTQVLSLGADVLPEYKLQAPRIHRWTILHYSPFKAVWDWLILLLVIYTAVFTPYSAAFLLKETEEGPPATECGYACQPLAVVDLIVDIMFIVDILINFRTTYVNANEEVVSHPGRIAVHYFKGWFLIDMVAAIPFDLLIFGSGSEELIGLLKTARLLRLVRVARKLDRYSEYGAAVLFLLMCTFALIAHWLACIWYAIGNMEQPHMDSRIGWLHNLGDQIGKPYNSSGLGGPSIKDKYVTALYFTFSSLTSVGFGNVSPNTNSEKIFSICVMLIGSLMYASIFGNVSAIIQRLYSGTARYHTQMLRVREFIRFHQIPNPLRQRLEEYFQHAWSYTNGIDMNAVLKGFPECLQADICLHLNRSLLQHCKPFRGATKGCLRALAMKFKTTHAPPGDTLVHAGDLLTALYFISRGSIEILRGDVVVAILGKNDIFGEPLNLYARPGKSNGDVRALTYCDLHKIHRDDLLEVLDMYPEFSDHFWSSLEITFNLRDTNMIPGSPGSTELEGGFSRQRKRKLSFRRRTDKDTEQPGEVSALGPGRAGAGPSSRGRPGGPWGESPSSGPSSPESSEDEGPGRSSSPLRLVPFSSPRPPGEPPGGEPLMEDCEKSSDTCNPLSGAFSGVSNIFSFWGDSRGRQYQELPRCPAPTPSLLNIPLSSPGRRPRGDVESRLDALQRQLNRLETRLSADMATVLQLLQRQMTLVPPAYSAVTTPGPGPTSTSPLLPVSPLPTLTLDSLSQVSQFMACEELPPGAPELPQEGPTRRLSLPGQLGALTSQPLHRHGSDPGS
Procedure, shortened: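 Measured: Tl+ flux via fluorescence (480/540 nm) in hERG-expressing U2OS cells after 1 h dye loading at room temperature.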

[10] = target: Cytochrome P450 3A4 (Homo sapiens) (UniProt P08684); experiment: Cytochrome P450 Family 3 Subfamily A Member 4 (CYP3A4) small molecule antagonists: luciferase reporter qHTS assay (AID 1671201); also: nearly all actives have a fitted effect of over 50% in size; also: potency is read from the fitted curve at half-maximal effect
Cytochrome P450 3A4 (Homo sapiens), sequence (P08684 whole entry, looked up): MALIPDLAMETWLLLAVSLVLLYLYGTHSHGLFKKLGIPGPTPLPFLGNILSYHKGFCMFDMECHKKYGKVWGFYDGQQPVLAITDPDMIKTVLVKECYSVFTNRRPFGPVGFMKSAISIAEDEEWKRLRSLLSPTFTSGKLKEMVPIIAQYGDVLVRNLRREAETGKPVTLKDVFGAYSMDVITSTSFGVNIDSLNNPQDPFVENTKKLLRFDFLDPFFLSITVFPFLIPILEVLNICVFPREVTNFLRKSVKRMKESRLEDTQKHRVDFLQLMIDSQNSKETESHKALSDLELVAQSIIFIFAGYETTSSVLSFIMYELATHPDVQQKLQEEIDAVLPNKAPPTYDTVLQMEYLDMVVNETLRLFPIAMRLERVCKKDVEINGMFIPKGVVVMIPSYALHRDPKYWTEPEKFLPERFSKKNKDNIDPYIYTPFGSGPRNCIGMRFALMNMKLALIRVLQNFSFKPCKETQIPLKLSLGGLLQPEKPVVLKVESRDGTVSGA
Procedure, shortened: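 Setup: enzyme-substrate mix, compound pin transfer, 10 min RT. Reaction: NADPH regeneration solution, 1 h RT. Readout: detection reagent stops turnover, luminescence measured after 20 min, expressed in relative luminescence units.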

[11] = target: Nuclear receptor subfamily 1 group I member 2 (Rattus norvegicus) (UniProt Q9R1A7); experiment: Rat pregnane X receptor (rPXR) activation by small molecules, qHTS assay (AID 1346983); conditions: rPXR luciferase reporter cells, One-Glo luminescence, 24 h; max activation: stronger effect = higher value; also: nearly all actives have a fitted effect of over 20% in size; also: potency is read from the fitted curve at half-maximal effect
Nuclear receptor subfamily 1 group I member 2 (Rattus norvegicus), sequence (Q9R1A7 whole entry, looked up): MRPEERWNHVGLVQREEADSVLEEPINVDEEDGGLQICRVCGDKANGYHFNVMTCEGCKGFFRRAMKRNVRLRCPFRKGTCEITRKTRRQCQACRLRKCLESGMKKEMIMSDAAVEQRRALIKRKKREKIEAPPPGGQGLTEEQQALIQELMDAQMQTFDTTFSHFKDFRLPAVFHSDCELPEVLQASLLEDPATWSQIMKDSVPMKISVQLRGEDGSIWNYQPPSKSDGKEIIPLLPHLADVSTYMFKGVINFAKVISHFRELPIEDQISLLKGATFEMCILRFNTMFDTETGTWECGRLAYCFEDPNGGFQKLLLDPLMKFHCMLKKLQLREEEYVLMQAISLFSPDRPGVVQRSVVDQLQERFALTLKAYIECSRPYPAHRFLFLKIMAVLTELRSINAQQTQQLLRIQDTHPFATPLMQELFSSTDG
Procedure, shortened: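 Cell-based rPXR activation assay: rPXR cells, 2,000 per well, rested 5hr at 37 C, then exposed to compounds in DMSO for 24 hr at 37 C. Luciferase activity read by One-Glo luminescence after 30 min at room temperature.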

[12] = target: Nuclear receptor subfamily 1 group I member 2 (Homo sapiens) (UniProt O75469); experiment: CYP3A4 induction through human pregnane X receptor (PXR) by small molecules, qHTS assay (AID 1346984); also: nearly all actives have a fitted effect of over 40% in size
Procedure, shortened: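 Induction measured in HepG2-based DPX-2 cells co-expressing human PXR and a CYP3A4 promoter-driven luciferase. After a 24-hour compound exposure, cells received CYP3A4 luciferin substrate at 3uM final for 3 hours, and light output was then recorded.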

[13] = target: Nuclear receptor subfamily 1 group I member 2 (Homo sapiens) (UniProt O75469); experiment: Human pregnane X receptor (PXR) activation by small molecules, qHTS assay (AID 1346985); also: nearly all actives have a fitted effect of over 40% in size
Procedure, shortened: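 DPX-2 cells (HepG2 co-transfected with a PXR response element and a CYP3A4-promoter luciferase construct) were seeded at 2,000 per well, rested 5 hr at 37C, then exposed to DMSO-dissolved compounds for 24 hr. Activation was read as luciferase luminescence.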

[14] = target: Cytochrome P450 2C9 (Homo sapiens) (UniProt P11712); experiment: Cytochrome P450 Family 2 Subfamily C Member 9 (CYP2C9) small molecule antagonists: luciferase reporter qHTS assay (AID 1671198); also: nearly all actives have a fitted effect of over 50% in size; also: potency is read from the fitted curve at half-maximal effect
Cytochrome P450 2C9 (Homo sapiens), sequence (P11712 whole entry, looked up): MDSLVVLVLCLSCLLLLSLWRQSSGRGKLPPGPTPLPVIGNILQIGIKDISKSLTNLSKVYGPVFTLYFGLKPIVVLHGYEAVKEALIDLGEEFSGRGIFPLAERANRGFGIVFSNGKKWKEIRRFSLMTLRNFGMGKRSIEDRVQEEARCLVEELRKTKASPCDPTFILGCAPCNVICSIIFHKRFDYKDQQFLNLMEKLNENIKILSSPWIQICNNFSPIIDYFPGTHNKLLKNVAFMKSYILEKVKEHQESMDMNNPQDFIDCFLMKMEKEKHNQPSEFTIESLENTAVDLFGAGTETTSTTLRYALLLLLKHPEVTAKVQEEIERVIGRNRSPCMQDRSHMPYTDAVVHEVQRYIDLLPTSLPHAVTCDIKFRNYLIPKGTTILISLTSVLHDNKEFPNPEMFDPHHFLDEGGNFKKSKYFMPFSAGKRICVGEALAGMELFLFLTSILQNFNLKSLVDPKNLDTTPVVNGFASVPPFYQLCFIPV
Procedure, shortened: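 P450-Glo proluciferin substrate with CYP2C9 enzyme; 10 min RT preincubation, then NADPH regeneration 1 h at 37C; luciferin detection reagent 20 min RT, luminescence in relative luminescence units.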

[15] = Caspase-3/7 induction in CHO-K1 cells by small molecules, qHTS assay (AID 1346980); also: nearly all actives have a fitted effect of over 15% in size
Procedure, shortened: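 Wild-type CHO-K1 cells exposed to compounds for 17hr at 37 C, 5% CO2. Caspase-3/7 activity then measured by Caspase-Glo 3/7 luminescence after 30min at room temperature.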
% is scaled to controls: 0 for no effect and ±100 for the full control effect.

Cc1ccc(C)c(O)c1C
active: Potency [8] 28.1 µM and 28.3 µM
inactive: Potency [1] | Potency [2] | Potency [3] | Potency [4] | Potency [5] | Potency [6] | Potency [7] | Potency [9] | Potency [10]

Nc1ccc(S(=O)(=O)Nc2cnc3ccccc3n2)cc1
active: Potency [7] 39.9 µM | Potency [14] 11.2 µM and 15.5 µM
inactive: Potency [1] | Potency [2] | Potency [3] | Potency [4] | max activation [11] 6.27% | Potency [12] | Potency [13] | Potency [6] | Potency [9] | Potency [10]

CC(CCC(=O)O)(c1ccc(O)cc1)c1ccc(O)cc1
inactive: Potency [1] | Potency [2] | Potency [3] | Potency [4] | Potency [8] | Potency [9] | Potency [10]
inactive and 25.2 µM (active): Potency [6]
active: Potency [7] 71.8 µM and 35.6 µM

CC(=O)CC/C=C(\C)CCC=C(C)C
inactive and 17.8 µM (active): Potency [10]
inactive and 39.9 µM (active): Potency [7] | Potency [8]
inactive: Potency [1] | Potency [2] | Potency [3] | Potency [4] | Potency [6] | Potency [9]
inactive and 35.6 µM (active): Potency [14]

O=C1OC2(c3cc(Br)c(O)c(Br)c3Oc3c2cc(Br)c(O)c3Br)c2c(Cl)c(Cl)c(Cl)c(Cl)c21
active: Potency [1] 2.51 µM and 11.7 µM | Potency [3] 6.87 µM and 14.8 µM | Potency [4] 9.7 µM and 16.6 µM | Potency [6] 24.2 µM | Potency [7] 38.4 µM | Potency [14] 10 µM and 17.2 µM | Potency [8] 12.6 µM
71.1 µM (active) and inactive: Potency [10]
inactive: Potency [2] | Potency [5] | Potency [9]

CC(C)OB(OC(C)C)OC(C)C
inactive: Potency [1] | Potency [2] | Potency [3] | Potency [4] | Potency [5] | Potency [6] | Potency [14] | Potency [8] | Potency [9] | Potency [10]
40 µM (active) and inactive: Potency [7]

O=C1c2cccc(O)c2C(=O)c2c(O)cccc21
active: Potency [7] 28.6 µM and 38.9 µM | Potency [8] 9.03 µM and 6.45 µM
inactive: Potency [1] | Potency [2] | Potency [3] | Potency [4] | max activation [11] -1.61% | Potency [12] | Potency [13] | Potency [6] | Potency [9] | Potency [10]

O=C(/C=C/C=C/c1ccc2c(c1)OCO2)N1CCCCC1
active: Potency [5] 10.9 µM | Potency [6] 63.4 µM and 44.8 µM | Potency [14] 12.7 µM and 35.6 µM | Potency [8] 28.3 µM and 22.4 µM
inactive: Potency [1] | Potency [2] | Potency [15] | Potency [4] | Potency [9]

COC(=O)CCC(=O)OC
inactive: Potency [1] | Potency [2] | Potency [3] | Potency [4] | Potency [6] | Potency [7] | Potency [14] | Potency [9] | Potency [10]
56 µM (active) and inactive: Potency [5]

NNc1ccc(C(=O)O)cc1
inactive: Potency [1] | Potency [2] | Potency [3] | Potency [4] | Potency [9] | Potency [10]
active: Potency [5] 43.9 nM and 27.6 nM | Potency [7] 32.1 µM and 40.3 µM | Potency [14] 10.2 µM | Potency [8] 32.1 µM and 32 µM

COC(=O)C1=C(C)NC(C)=C(C(=O)OCCN(C)Cc2ccccc2)C1c1cccc([N+](=O)[O-])c1 (stereo not given)
active: Potency [1] 27.1 µM and 26.6 µM | Potency [3] 30.5 µM and 26.6 µM | Potency [4] 48.3 µM and 26.6 µM | Potency [9] 10.9 µM and 8.49 µM
inactive: Potency [2] | Potency [8]

O=C(c1ccccc1)c1ccc(O)cc1O
active: Potency [5] 62.3 µM and 61.1 µM | Potency [6] 8.12 µM and 20 µM | Potency [7] 9.11 µM and 22.4 µM | Potency [14] 57.5 µM and 39.9 µM | Potency [8] 25.7 µM and 31.7 µM | Potency [10] 14.4 µM and 25.2 µM
inactive: Potency [1] | Potency [2] | Potency [4] | Potency [9]

O=[N+]([O-])c1ccc2c(c1)Cc1ccccc1-2
inactive: Potency [1] | Potency [2] | Potency [4] | Potency [6] | Potency [9] | Potency [10]
active: Potency [7] 22.4 µM and 20 µM | Potency [8] 2 µM and 8.94 µM

c1ccc2c(c1)Oc1ccccc1S2
inactive and 71 µM (active): Potency [7]
inactive: Potency [1] | Potency [2] | Potency [3] | Potency [4] | Potency [5] | Potency [6] | Potency [10]
active: Potency [8] 12.8 µM and 8.94 µM

CC(C)Oc1ccc2c(=O)c(-c3ccccc3)coc2c1
inactive: Potency [1] | Potency [2] | Potency [15] | Potency [4] | Potency [12] | Potency [6] | Potency [7] | Potency [9] | Potency [10]
active: Potency [5] 2.98 µM and 1.06 µM | Potency [11] 0.316 µM | Potency [14] 17.4 µM and 27.5 µM | Potency [8] 12.3 µM and 6.45 µM
